Results taken from PubChem BioAssay (NCI).
Compounds without any hit were thinned out: in the full panel of roughly 79,000, 15% have a hit. Calls of active or inactive are those of the source. Rule as the data show it: active = growth inhibition above about 70%; inactive = the rest.

Experiments:
[1] = NCI Yeast Anticancer Drug Screen. Data for the rad52 strain (AID 147);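 also: 0% = growth of vehicle-treated control cultures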; conditions: S. cerevisiae rad52 mutant growth inhibition, stronger effect = higher value
Outline: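 Here a repair-compromised yeast strain receives each compound; its growth is then quantified and normalised to vehicle-only controls.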

[2] = NCI Yeast Anticancer Drug Screen. Data for the wt1 strain (AID 149);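 also: 0% = growth of vehicle-treated wt1 cultures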; conditions: S. cerevisiae wt1 strain (SPY 50644) growth inhibition, stronger effect = higher value
Outline: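 Readout: yeast growth inhibition, normalised to vehicle controls, in the wt1 strain exposed to test compounds.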

[3] = NCI Yeast Anticancer Drug Screen. Data for the rad50EPP+ strain (AID 151);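 also: 0% = growth of vehicle-treated control cultures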; conditions: S. cerevisiae rad50 mutant strain, stronger effect = higher value
Outline: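 Read-out is yeast growth inhibition relative to vehicle; cells used were the rad50EPP+ strain.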

[4] = NCI Yeast Anticancer Drug Screen. Data for the mgt1 strain (AID 153); conditions: S. cerevisiae mgt1 mutant growth inhibition, stronger effect = higher value
Outline: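 Measured: inhibition of mgt1 yeast growth by compound, normalized to vehicle-treated cultures.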

[5] = NCI Yeast Anticancer Drug Screen. Data for the rad50 strain (AID 155);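 also: 0% = growth of vehicle-only cultures of the same strain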; conditions: S. cerevisiae rad50 strain growth inhibition, stronger effect = higher value
Outline: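 Compounds were tested on a yeast strain with an engineered DNA damage repair alteration; the reported value is growth inhibition normalised to vehicle treatment.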

[6] = NCI Yeast Anticancer Drug Screen. Data for the mec2-1 strain (AID 157); conditions: S. cerevisiae mec2-1 strain, stronger effect = higher value
Outline: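 Using mec2-1 yeast: add compound, measure growth, express inhibition versus vehicle-treated cultures.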

[7] = NCI Yeast Anticancer Drug Screen. Data for the rad14 strain (AID 159);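 also: 0% = growth of vehicle-treated control cultures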; conditions: S. cerevisiae rad14 strain growth inhibition, stronger effect = higher value
Outline: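 Compound-treated yeast with a defined DNA-repair lesion; growth inhibition normalised to vehicle-treated cultures.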

[8] = NCI Yeast Anticancer Drug Screen. Data for the sgs1 mgt1 strain (AID 161);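 also: 0% = growth of cultures given vehicle only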; conditions: S. cerevisiae sgs1 mgt1 strain, stronger effect = higher value
Outline: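 Compounds are added to genetically altered yeast, and growth is compared with cultures given vehicle alone to give percent inhibition.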

[9] = NCI Yeast Anticancer Drug Screen. Data for the CLN2oe strain (AID 163);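 also: 0% = growth of vehicle-only control cultures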; conditions: S. cerevisiae CLN2oe strain, stronger effect = higher value
Outline: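 Whole-cell yeast growth assay. A strain engineered for altered cell-cycle control received compound, and inhibition relative to vehicle-treated cultures was recorded.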

[10] = NCI Yeast Anticancer Drug Screen. Data for the cln2 rad14 strain (AID 165);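 also: 0% = growth equal to vehicle treated cultures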; conditions: S. cerevisiae cln2 rad14 strain, stronger effect = higher value
Outline: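 Yeast strain cln2 rad14, bearing defects in cell cycle control and DNA repair, serves as the test system; values reflect growth inhibition compared with vehicle.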

[11] = NCI Yeast Anticancer Drug Screen. Data for the bub3 strain (AID 167); conditions: S. cerevisiae bub3 mutant strain, stronger effect = higher value
Outline: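 Growth of a checkpoint-deficient yeast mutant is measured after compound exposure. Values represent inhibition relative to vehicle.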

[12] = NCI Yeast Anticancer Drug Screen. Data for the wt2 strain (AID 169);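 also: 0% = growth of vehicle-treated yeast cultures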; conditions: S. cerevisiae wt2 strain growth inhibition, stronger effect = higher value
Outline: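 Treated yeast vs. vehicle-treated yeast: growth inhibition determined.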

[13] = NCI Yeast Anticancer Drug Screen. Data for the mlh1 rad18 strain (AID 175); conditions: S. cerevisiae mlh1 rad18 strain growth inhibition, stronger effect = higher value
Outline: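 Steps: expose repair-defective yeast to compound; measure growth; express inhibition against vehicle-treated controls.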

[14] = NCI Yeast Anticancer Drug Screen. Data for the rad18 strain (AID 177); conditions: S. cerevisiae rad18 mutant growth inhibition, stronger effect = higher value
Outline: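 Measured value is growth inhibition of a yeast strain bearing a DNA repair alteration, referenced to vehicle-treated cells.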

[15] = NCI Yeast Anticancer Drug Screen. Data for the sgs1 strain (AID 173);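 also: 0% = growth of vehicle-only control cultures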; conditions: S. cerevisiae sgs1 mutant, stronger effect = higher value
Outline: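 A genetically defined yeast mutant is incubated with the test compound, and its growth is compared to that of the same strain given vehicle.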

[16] = at 5.0 µM (retest, dose inferred, filed as 0.5)
[17] = at 50.0 µM (retest, dose inferred, filed as 5.0)

Measured: growth inhibition

CCN1CCC(O)(c2ccc(Oc3ccc(Cl)cc3)cc2)C(C(=O)c2ccc(Oc3ccc(Cl)cc3)cc2)C1 (stereo unspecified)
active: [5]; at 50.0 µM 83% | [6]; at 50.0 µM 93.2% | [8]; [16] 97% | [8]; [17] 98% | [8]; at 50.0 µM 89.2% | [10]; [17] 98% | [10]; at 50.0 µM 87.5% | [11]; [16] 87% | [11]; [17] 98% | [11]; at 50.0 µM 90.2% | [13]; [16] 82% | [13]; at 50.0 µM 90.5%
inactive: [1]; at 1.2 µM -10% | [1]; at 3.7 µM -14% | [1]; at 11.0 µM -16% | [1]; at 33.0 µM -6% | [1]; at 100.0 µM 12% | [2]; at 1.2 µM -51% | [2]; at 3.7 µM -27% | [2]; at 11.0 µM -44% | [2]; at 33.0 µM -46% | [2]; at 100.0 µM -8% | [3]; at 1.2 µM -7% | [3]; at 3.7 µM 0% | [3]; at 11.0 µM 4% | [3]; at 33.0 µM -2% | [3]; at 100.0 µM 7% | [4]; at 1.2 µM 30% | [4]; at 3.7 µM 64% | [4]; at 11.0 µM 42% | [4]; at 33.0 µM 47% | [4]; at 100.0 µM 59% | [5]; at 1.2 µM -20% | [5]; at 3.7 µM -7% | [5]; [16] 51% | [5]; at 11.0 µM -8% | [5]; at 33.0 µM -30% | [5]; [17] 7% | [5]; at 100.0 µM -6% | [6]; at 1.2 µM 0% | [6]; at 3.7 µM 28% | [6]; [16] 68% | [6]; at 11.0 µM 26% | [6]; at 33.0 µM 1% | [6]; [17] -2% | [6]; at 100.0 µM 8% | [7]; at 1.2 µM -4% | [7]; at 3.7 µM 16% | [7]; at 11.0 µM 11% | [7]; at 33.0 µM 21% | [7]; at 100.0 µM 45% | [9]; at 1.2 µM 28% | [9]; at 3.7 µM 44% | [9]; at 11.0 µM 35% | [9]; at 33.0 µM 33% | [9]; at 100.0 µM 16% | [10]; [16] 23% | [11]; at 1.2 µM 22% | [11]; at 3.7 µM 39% | [11]; at 11.0 µM 50% | [11]; at 33.0 µM 39% | [11]; at 100.0 µM 51% | [12]; at 1.2 µM -21% | [12]; at 3.7 µM 35% | [12]; at 11.0 µM 5% | [12]; at 33.0 µM -13% | [12]; at 100.0 µM 23% | [13]; [17] 18% | [14]; at 1.2 µM -6% | [14]; at 3.7 µM 20% | [14]; at 11.0 µM -1% | [14]; at 33.0 µM -4% | [14]; at 100.0 µM 7%

NNc1ccccc1-c1nc2ccccc2[nH]1
inactive: [1]; at 1.2 µM 1% | [1]; at 3.7 µM 7% | [1]; at 11.0 µM 9% | [1]; at 33.0 µM 17% | [1]; at 100.0 µM 60% | [2]; at 1.2 µM -4% | [2]; at 3.7 µM -3% | [2]; at 11.0 µM -5% | [2]; at 33.0 µM -4% | [2]; at 100.0 µM 25% | [3]; at 1.2 µM 2% | [3]; at 3.7 µM 6% | [3]; at 11.0 µM 12% | [3]; at 33.0 µM 24% | [3]; at 100.0 µM 59% | [4]; at 1.2 µM -3% | [4]; at 3.7 µM -2% | [4]; at 11.0 µM 0% | [4]; at 33.0 µM -1% | [4]; at 100.0 µM 48% | [5]; at 1.2 µM -1% | [5]; at 3.7 µM 5% | [5]; [16] -144% | [5]; at 11.0 µM 6% | [5]; at 33.0 µM 26% | [5]; [17] 53% | [5]; at 100.0 µM 60% | [6]; at 1.2 µM 3% | [6]; at 3.7 µM 3% | [6]; [16] -50% | [6]; at 11.0 µM 2% | [6]; at 33.0 µM 1% | [6]; [17] -40% | [6]; at 50.0 µM 48.4% | [6]; at 100.0 µM 20% | [7]; at 1.2 µM -2% | [7]; at 3.7 µM -5% | [7]; at 11.0 µM -1% | [7]; at 33.0 µM 0% | [7]; at 100.0 µM 49% | [8]; [16] -61% | [8]; [17] 27% | [8]; at 50.0 µM 11.7% | [9]; at 1.2 µM -2% | [9]; at 3.7 µM -1% | [9]; at 11.0 µM -3% | [9]; at 33.0 µM -9% | [9]; at 100.0 µM 35% | [10]; [16] -63% | [10]; [17] -73% | [10]; at 50.0 µM 32.1% | [11]; at 1.2 µM -6% | [11]; at 3.7 µM -4% | [11]; [16] -65% | [11]; at 11.0 µM -3% | [11]; at 33.0 µM -3% | [11]; [17] -30% | [11]; at 100.0 µM 30% | [12]; at 1.2 µM 1% | [12]; at 3.7 µM 0% | [12]; at 11.0 µM -1% | [12]; at 33.0 µM -1% | [12]; at 100.0 µM 47% | [15]; at 1.2 µM 0% | [15]; at 3.7 µM 1% | [15]; at 11.0 µM 0% | [15]; at 33.0 µM -1% | [15]; at 100.0 µM 47% | [13]; [16] -114% | [13]; [17] -3% | [14]; at 1.2 µM 0% | [14]; at 3.7 µM -2% | [14]; at 11.0 µM 0% | [14]; at 33.0 µM 0% | [14]; at 100.0 µM 48%
active: [5]; at 50.0 µM 75.9% | [11]; at 50.0 µM 76.9% | [13]; at 50.0 µM 91%
